Source: PubChem BioAssay
The entries come from a sample that favours hits as a whole.
Ecoli WT expand = growth inhibitors of wild-type E. coli, primary screen, strain BW25113, expanded library, OD600; actives 0.15% (n = 98,000); growth inhibition, % at 100 µM; AID 710, 2007; OD600 absorbance;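 active = growth inhibition above about 50% at one test dose, limit read from the data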;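 also: growth measured after 20 h incubation at 37 °C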
Mac1 fbg enh = enhancers of CD11b/CD18 adhesion to fibrinogen, primary screen, K562 cells, luminescence; Integrin beta-2 (Homo sapiens) + Integrin alpha-M (Homo sapiens), P05107+P11215; ATPlite luminescence; activation, % at 10 µM; actives 0.07% (n = 93,000); AID 1499, 2009;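 active = 10 µM primary screen giving 50% or more activity, confirmed by 40% or more on retest at that dose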
Mac1 fbg inh = inhibitors of CD11b/CD18 adhesion to fibrinogen, primary screen, K562 cells, luminescence; Integrin beta-2 (Homo sapiens) + Integrin alpha-M (Homo sapiens), P05107+P11215; ATPlite luminescence; Mn2+ added to activate the integrin; inhibition, % at 10 µM; actives 0.54% (n = 93,000); AID 1497, 2009;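 active = primary inhibition of 50% or more at 10 µM, then 40% or more on retest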
Cav3 T inh = Cav3.2 calcium influx blockers – cell-based, Fluo-4 calcium fluorescence, FDSS, MLSMR library, primary screen. Voltage-dependent T-type calcium channel subunit alpha-1H (Homo sapiens), O95180. actives 4% (n = 100,000). AID 449739, 2010. Cav3.2-expressing cells; active compounds read low. B-score at 10 µM;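 active = single-dose well whose peak fluorescence ratio is a statistical outlier from its plate by either plate-standardised score or position-corrected B-score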
The depositor's hits bear a star; nt = not tested or not shown.

SMILES	Ecoli WT expand	Mac1 fbg enh	Mac1 fbg inh	Cav3 T inh
O=c1cc(-c2ccccc2)[nH]n1-c1nc2ccccc2[nH]1	55*	4	17	-5.6*
CC(=O)Nc1sc2c(c1C(c1ccccc1)N1CCOCC1)CCCC2 (centres undefined)	-4	-4	-10	-6.3*
C=CCOCCN1C(=O)C2C(c3ccccc3)C=CC(c3ccccc3)C2C1=O (centres undefined)	8	1	42	-3.3*
CN(Cc1ccccc1)C(=O)CCSc1nc(-c2ccc3c(c2)OCO3)cc(C(F)(F)F)n1	nt	nt	nt	-6.8*
COc1cc(NC(=O)COC(=O)CSc2cc(C)ccc2C)c(C)cc1[N+](=O)[O-]	nt	7	12	nt
Cc1ccc(C)c2[nH]c(=O)c(CN(CC3CCCO3)C(=O)NC3CCCCC3)cc12 (centres undefined)	-1	-1	4	-0.87
CCC(C)(C)n1nnnc1C(c1cc2cc(C)cc(C)c2[nH]c1=O)N1CCN(C(=O)c2ccco2)CC1 (centres undefined)	-13	nt	nt	nt
O=C1c2ccccc2NC(c2cccc(Cl)c2)N1N=C1CCCCCC1 (centres undefined)	3	nt	nt	-3.9*
CC(O)c1c(OCc2ccccc2)ncnc1OCc1ccccc1 (centres undefined)	5	3	30	-5.1*
CCOC(=O)c1sc(Nc2cccc(C)c2C)nc1C	23	nt	nt	nt
CC1CC(NC(=O)C2(C)CC2(Cl)Cl)CC(C)(C)C1 (centres undefined)	2	-1	-50	-1.3
COC(=O)c1c(C)oc2ccc(N(C(=O)c3ccncc3)S(=O)(=O)c3ccc(C)cc3)cc12	-8	-7	83	-3
CCOC(=O)C1=C(N)OC2=C(C(=O)CC(C)(C)C2)C1c1ccoc1 (centres undefined)	3	5	-6	-0.85
Cc1ccc2c(c1)C(O)(c1c(C)[nH]c3ccccc13)C(=O)N2 (centres undefined)	0	2	-8	-4.1*
C#CCNC(=O)C1=C[C@@H](C2CCCCC2)[C@H](CCCO)[C@@H](OCC)O1	nt	nt	nt	0.2
COc1cc2ncnc(NCc3ccccc3)c2cc1OC	3	-1	-12	0.56
Cc1ccc(C2CC(c3cccs3)=NN2C(=O)c2ccc(Br)o2)cc1 (centres undefined)	-26	2	14	-4*
CCOC(=O)c1cccc(NC(=O)CSc2nnc(CNc3ccc(C)cc3)n2CC)c1	-7	2	-2	-4.1*
COc1ccc(O)c(C(=O)c2cnn(C(=O)c3cc(C)oc3C)c2)c1	8	0	1	2
Clc1ccc(Cn2ncc3c(NCc4ccccc4)ncnc32)cc1	-7	-1	-1	-6.9*
O=C(CSc1nnnn1-c1cccc2c1CCCC2)N1CCCCC1	nt	nt	nt	-0.85
CCN(CC)S(=O)(=O)c1cccc(-c2nnc(SCCCC(=O)c3ccccc3)o2)c1	-26	0	25	-5.3*
CCC(C(=O)O/N=C(\N)c1ccccc1)c1ccccc1 (centres undefined)	4	-1	2	-3.6*
COc1ccc2nc(SCC(=O)N3CCCCCC3)c(C#N)cc2c1	-8	3	32	-0.77
O=C(c1ccc(CSc2nc3ccncc3[nH]2)cc1)N1CCN(c2cccc(Cl)c2)CC1	nt	nt	nt	-1.3
SMILES	Ecoli WT expand	Mac1 fbg enh	Mac1 fbg inh	Cav3 T inh
CCOC(=O)C1CCCN(C(=O)CC(c2ccccc2)c2ccccc2)C1 (centres undefined)	nt	nt	nt	-2.5
COc1ccc(CNc2oc(COc3ccccc3)nc2C#N)cc1	-4	nt	nt	nt
c1ccc(-c2ccccc2-c2nc(-c3cccnc3)no2)cc1	4	1	-7	-5*
c1ccc(N2CCN(c3nc(NCc4ccco4)c4ccccc4n3)CC2)cc1	-3	-6	32	-2
CCN(C(=O)COc1cc(=O)n(CC)c2ccccc12)c1cccc(Cl)c1	-4	-2	nt	nt
O=C(NN=C1c2ccccc2-c2ccccc21)c1cccc(Br)c1	nt	17	-9	nt
Cc1ccc(SCCNC(=O)c2ccc(C)c([N+](=O)[O-])c2)cc1	-2	nt	nt	-5.6*
Clc1ccc(OCCn2ccnc2)c(Cl)c1	11	nt	nt	-0.45
CCNc1ccc2noc3c2c1C(=O)c1ccccc1-3	nt	nt	nt	-1.4
O=C(NC1CCCCCC1)c1nnc(Cc2ccc(Cl)cc2)o1	nt	nt	nt	-1.9
O=C(Nc1ccc2c(c1)OCO2)N1CCN(c2ncc(C(F)(F)F)cc2Cl)CC1	-9	0	9	-6.6*
Cc1ccc(-c2noc(CCCOc3ccc(Cl)cc3Cl)n2)cc1	-3	-2	14	-2.6
C=CCn1c(SCC(=O)N2CCOCC2)nc2scc(-c3ccco3)c2c1=O	2	-1	3	3.5*
COc1ccc(CCNC(=O)C2CCN(Cc3nc(-c4ccccc4F)oc3C)CC2)cc1OC	-4	-3	-2	0.56
Cn1c(COc2ccc(Cl)cc2)nnc1SCc1ncc(-c2ccccc2)o1	-3	11	12	-9.9*
CNC(=O)C1CC(=O)N(c2ccc(C)cc2)C1 (centres undefined)	3	-1	-12	-3.8*
Cc1ccc(-c2nn(-c3ccccc3)cc2CN(Cc2ccccc2)C(=O)c2ccco2)o1	-21	4	-8	-4*
O=C1C(=O)c2c(C(=O)c3ccccc3)coc2-c2ccccc21	-9	0	59*	-2.2
Cc1cccc(NC(=O)Cn2nnc(-c3ccc(CN4CCCC4)cc3)n2)c1C	3	3	31	-2.6
O=C(c1ccco1)N1CCN(C(=O)c2ccccc2Oc2ccccc2)CC1	-13	nt	nt	-5*
Cc1oc2c(c1C(=O)c1ccccc1)C(=O)C(=O)c1ccccc1-2	5	nt	nt	-5.1
CCN(CC)C(=O)C1CCCN(c2ccc([N+](=O)[O-])cc2/C=N/NC(=O)c2cccc(Br)c2)C1 (centres undefined)	-15	-2	1	-7.2*
CC(C(=O)OCC(=O)Nc1ccc(S(=O)(=O)N2CCCCC2)cc1)N1C(=O)c2ccccc2C1=O (centres undefined)	2	-5	15	-5.7*
O=C(CCCCn1c(=O)[nH]c2ccccc2c1=O)N1CCN(c2cccc(C(F)(F)F)c2)CC1	4	0	12	-9.4*
N=C1CCCN1CC(=O)c1ccc(Br)cc1	nt	0	-11	nt
CC1(OC(=O)c2cccs2)C(=O)C=C2C=C(C3CC3)OC=C2C1=O (centres undefined)	nt	nt	nt	-2.8*
